Screening results as filed in PubChem BioAssay.
Sampled rows, rich in hits. Any-hit rate of the full collection: about 5.3%.
VACV Venus inh: vaccinia inhibition (Venus reporter); Vaccinia virus Venus reporter expression, fluorescence; 0.46% of 330,000 active; Potency, µM (series often up to 36.5 µM), without a hit: at the highest dose activity change, negative = inhibition, hits mostly inhibitors; calls by dose curve; tested in A549 cells; note: nearly all actives have a fitted effect of over 30% in size
VACV mCherry inh: inhibitors of vaccinia virus infection (mCherry reporter signal); Vaccinia virus mCherry reporter infection, fluorescence; Potency, µM (series often up to 36.5 µM), for inactives: top-dose activity change, negative = inhibition, usual class: inhibitors; 0.63% of 310,000 active; AID 720579; calls by dose curve; tested in A549 cells; note: nearly all actives have a fitted effect of over 35% in size
MARV entry inh: blocks Marburg virus binding to or entry into cells. Marburg virus pseudotyped entry inhibition, cell reporter. Potency, µM (series often up to 37.8 µM), for the others: at the top dose activity change, negative = inhibition, most hits filed as inhibitors. 1.8% of 300,000 active; calls by dose curve; tested in HEK293 cells
HCV inh: blocks hepatitis C virus | Huh7.5.1 HCVcc-Cre infection, luciferase reporter, 44 h | Potency, µM (series often up to 41.8 µM), for the others: top-dose activity change, negative = inhibition, usual class: inhibitors | 3.4% of 340,000 active | AID 651820; active = well fitted inhibition curve with a large enough effect; inconclusive = small, poorly fitted or top-dose-only effect, or another doubt; inactive = no such curve, though single readings can be large or run the other way
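Antiviral activity was scored by luciferase reporter output from cells infected with HCVcc-Cre (~0.5 moi) in presence of compound, 44 h infection period, cells seeded 1,000/well 4 h prior.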
Lassa entry inh: blocks Lassa virus binding to or entry into cells | Lassa virus pseudotype entry inhibition, cell reporter | Potency, µM (top dose mostly 37.9 µM), without a hit: top-dose activity change, negative = inhibition, most hits filed as inhibitors | 1.2% of 300,000 active | AID 540256; calls by dose curve; tested in HEK293 cells; note: nearly all actives have a fitted effect of over 50% in size
FMDV antiviral: antivirals against foot and mouth disease virus | FMDV antiviral cell-based qHTS | Potency, µM (doses to about 57.9 µM), inactives show at the top dose activity change, negative = inhibition, actives largely listed as inhibitors | 1.2% of 410,000 active | AID 1159524; calls by dose curve; tested in HEK293T cells; note: read-out not given here; nearly all actives have a fitted effect of over 45% in size
Starred values were filed as active, the others as inactive; i = inactive; u = inconclusive; x = not tested or not shown; ! = not active in a repeat; [ ] = dose if it differs, or a comment. % is set by controls: 0 for no effect and ±100 for the full control effect; potency is the fitted concentration of half-maximal effect.

SMILES | VACV Venus inh | VACV mCherry inh | MARV entry inh | HCV inh | Lassa entry inh | FMDV antiviral
CC(=O)N1c2ccc(S(=O)(=O)NCC3CCC(C(=O)N4CC(C)CC(C)C4)CC3)cc2CC1C (configuration not stated) | x | x | x | 14µM* | x | -14%
COc1ccccc1N1CCN(c2nc(C)nc3c2oc2ccccc23)CC1 | x | x | u | 3.5µM* | u | 28µM*
CCN(CC)c1nc(OCCNC(=O)Nc2ccccc2)nc(N(CC)CC)n1 | 11µM* | x | u | -30% | u | 0%
CCOc1ccc(Oc2c(/C=N/NC(=O)COc3ccccc3OC)c(C)nn2-c2ccccc2)cc1 | u | -18% | u | 13µM* | u | -29%
Cc1cnc(C(=O)NCc2c(C)ncc3c2CCN(C(=O)/C=C/c2cccs2)C3)cn1 | -6% | -14% | x | x | x | -8%
COc1cccc(/C=N/NC(=O)c2ccoc2C)c1O | u | 4.5µM* | x | 10µM* | x | -29%
Cn1c(=O)c(C(=O)COC(=O)c2cc(C3CC3)nc3ccccc23)c(N)n(Cc2ccccc2)c1=O | -20% | i | -25% | 3.5µM* | -8% | u
CCN1C/C(=C\c2cccc([N+](=O)[O-])c2)C(=O)/C(=C/c2cccc([N+](=O)[O-])c2)C1 | -7% | i | u | 2.5µM* | 2.5µM* | 1.1µM*
CCO[C@H]1OC(C(=O)N2CCN(C)CC2)=C[C@@H](c2coc3ccccc3c2=O)[C@@H]1CCCO | -6% | i | x | 8% | x | -4%
COc1ccc(CCNc2oc(COc3ccccc3Cl)nc2C#N)cc1OC | -22% | -28% | x | u | x | 20µM*
CCOc1cc(CNCCc2c[nH]c3ccccc23)cc(Cl)c1OCC(N)=O | x | x | x | u | x | -23%
CC(C)Oc1ccc(CNC(=O)c2cnc3sc(N4CCCCC4)nn3c2=O)cc1 | -9% | 1% | x | x | u | -21%
CCN(CC)S(=O)(=O)c1ccc(NC(=O)C(C)N(c2ccc(OC)cc2)S(C)(=O)=O)cc1 (configuration not stated) | x | x | -30% | 10µM* | u | -15%
CCOc1ccc(S(=O)(=O)Nc2cc(Cl)ccc2OC)c2cccnc12 | -11% | -20% | -25%[46.1 µM] | x | -17%[46.1 µM] | 37%
Cc1ccc(NS(=O)(=O)c2cc(Br)cnc2N)c(Cl)c1 | x | x | x | 8% | x | 5%
CCc1ccc(CNC(=O)Cn2nc(C)c3nn(-c4ccc(Cl)cc4)c(C)c3c2=O)cc1 | -20% | i | x | x | u | -19%
Cc1ccc(NC(=O)c2c(C)oc3ccc(O)c(CN4CCCCCC4)c23)c(C)c1 | -14%[7.34 µM] | -14%[7.34 µM] | 3.5µM* | x | u | 0%
CC(C)(C)c1ccc(S(=O)(=O)/C=C\C#N)cc1 | x | x | 2.5µM* | x | x | 40µM*
Cc1csc(-c2nc3ccccc3n2C(C(=O)Nc2c(C)cccc2C)C2CC2)c1 (configuration not stated) | -24% | -12% | x | x | x | 15%
CN(C(=O)c1cccc(NC(=O)Cc2ccc(NC(=O)C3CCN(S(=O)(=O)c4cccc([N+](=O)[O-])c4)CC3)cc2)c1)C1CCC1 | 0% | u | x | u | x | -9%
O=C(C=Cc1ccccc1)Nc1cccc(C(=O)NCc2ccccc2)c1 | x | x | x | x | 11%[46.1 µM] | x
CC1Cc2ccccc2N1S(=O)(=O)c1cccc(C(=O)NCc2ccco2)c1 (configuration not stated) | -13% | -11% | u | u | 10µM* | 0%
Cc1ncc2c(c1CNC(=O)c1ccc3c(c1)OCO3)CCN(C(=O)c1cc3ccccc3o1)C2 | 6% | -11% | x | x | x | -8%
CCSc1nc(-c2ccc(Cl)cc2)nc2c1Cc1c(CO)cnc(C)c1O2 | -15% | -11% | x | x | 0%[46.1 µM] | -2%
O=C(COc1ccc2c(-c3ccccc3)cc(=O)oc2c1)Nc1ccc(CN2CCOCC2)cc1 | -2% | -3% | u | u | u | -25%
SMILES | VACV Venus inh | VACV mCherry inh | MARV entry inh | HCV inh | Lassa entry inh | FMDV antiviral
Cc1nc(N2CCN(Cc3ccc4c(c3)OCO4)CC2)c2oc3ccccc3c2n1 | -25% | i | u | -8% | -28% | 28µM*
Cn1c(SCC(=O)N2CCN(c3ccccc3)CC2)nnc1-c1ccncc1 | -8% | x | 0% | 14% | 15% | 0%
Cc1[nH]c2ccc(C(=O)Nc3ccncc3)cc2c1C | x | x | x | 11µM* | x | -22%
COc1cccc(COC(=O)c2nn(-c3ccccc3)nc2N)c1 | -19% | -2% | u | 17% | u | 25µM*!
COc1ccc(CN2CCOc3ccc(CN4CCC(Oc5cccnc5)CC4)cc3C2)c(F)c1 | -28% | -10% | x | x | x | u
Cc1cc(C)c(S(=O)(=O)c2ccc(Cl)cc2)c(Cl)n1 | -8% | -6% | -13%[46.1 µM] | -9% | -16% | -11%
Cc1cc(C(=O)NCCN2Cc3ccccc3OC(c3ccccc3F)C2)no1 (configuration not stated) | 10% | -1% | x | x | x | -6%
Cc1c(C(=O)NCCN2CCOCC2)cnn1-c1nccc(-c2cc3ccccc3o2)n1 | -12% | -6% | x | x | x | -21%
CC(=O)/C=C1\OCc2cc(OCc3ccccc3)ccc21 | -8% | -9% | x | x | x | 24%
CCN(CC)c1ccc(CNc2nc3ccccc3n2CCN2CCOCC2)cc1 | -19% | -21% | 11µM* | u | -22%[46.1 µM] | -26%
COc1ccccc1Nc1nc(Cl)nc(Nc2ccccc2OC)n1 | -3% | 6% | -29%[46.1 µM] | 13µM* | 1% | u
COc1ccccc1OCC(=O)Nc1ccc(S(=O)(=O)N(C)c2ccccc2)cc1 | x | x | x | 11µM* | x | -12%
Nc1ncc(S(=O)(=O)NCc2cccc(Cl)c2)cn1 | -3% | -12% | x | x | 3%[46.1 µM] | -1%
Cn1c(N)c(C(C[N+](=O)[O-])c2c(F)cccc2Cl)c(=O)n(C)c1=O (configuration not stated) | u | -15% | -12%[46.1 µM] | -9% | -29%[46.1 µM] | -14%
COc1cc2nc(C3CCC3)nc(N3CCN(c4ccccn4)CC3)c2cc1OC | -8% | -11% | u | u | u | 18µM*
CCN(CC)c1ccc(N=Cc2c(O)n(CCc3ccc(OC)c(OC)c3)c(=O)[nH]c2=O)cc1 | -7% | -14% | 2.8µM* | 16% | u | 6.3µM*
COc1ccc(C2CC3(CC(C)(C)NC(=S)N3)Oc3cc(O)cc(C)c32)cc1 (configuration not stated) | -17% | i | u | u | u | -6%
CC1(C)CC(=O)C=C(C(=O)NC2CCCc3c2cnn3-c2cc(F)cc(F)c2)O1 (configuration not stated) | -16% | i | 3% | 10% | 4% | -4%
CCOc1ccc(C2c3c(-c4cc(C)ccc4O)n[nH]c3C(=O)N2Cc2cccnc2)cc1OCC (configuration not stated) | -1% | -8% | u | x | u | -18%
Oc1cccc(Nc2nc(-c3ccccc3Cl)nc3ccccc23)c1 | -20% | 10µM* | u | -19% | -40%[46.1 µM] | u
Oc1ccc(Br)cc1/C=N/NC(=S)NCCc1ccccc1 | -11% | 1µM* | u | 10µM* | -13%[46.1 µM] | 2%
Cc1cc(C)nc(/N=C(\N)Nc2ccc(C(C)C)cc2)n1 | -17%[7.34 µM] | -16%[7.34 µM] | 10µM* | 11µM* | u | 14µM*
CO/N=C/C(=N\Nc1ccc(OC)cc1)C(=O)c1ccc(OC)cc1 | -14% | x | u | 0% | 11µM* | -22%
COc1cccc(CNC(=O)C2CCN(S(=O)(=O)c3ccc4c(c3)CCCN4C(C)=O)CC2)c1 | 3% | -5% | x | x | -4%[46.1 µM] | -15%
Cc1ccc(S(=O)(=O)NC23CC4CC(CC(C4)C2)C3)cc1 | x | x | x | u | x | 42%
CC(OC(=O)c1ccc(Cl)cc1)C(=O)NCc1ccc2c(c1)OCO2 (configuration not stated) | x | x | x | 4% | x | -20%
